Bioassay records from PubChem.
Giardia FBPA inh – blocks Giardia fructose-bisphosphate aldolase activity; A8B2U2; purified Giardia FBPA; Potency, µM (doses to about 59.6 µM), inactives show at the highest dose activity, negative = inhibition, actives largely listed as inhibitors; hit rate 0.71% among 290,000; note: potency is the fitted concentration of half-maximal effect; % is set by controls: 0 for no effect and ±100 for the full control effect; nearly all actives have a fitted effect of over 55% in size
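Giardia FBPA (40 nM reagent) was preincubated 10 min at RT with compound (up to 57.5 uM final), then substrate plus GAPDH/TPI/NAD/arsenate coupling system with diaphorase/resazurin was added; resorufin fluorescence (525/598 nm) was read after 20 min.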
LmPK inh – blocks Leishmania mexicana pyruvate kinase activity. purified LmPK, Kinase-Glo ATP luminescence, 1 h. Potency, µM (series often up to 57.5 µM), for the others: top-dose activity change, negative = inhibition, usual class: inhibitors. hit rate 0.37% among 290,000; note: potency is the fitted concentration of half-maximal effect; % is set by controls: 0 for no effect and ±100 for the full control effect
Target sequence (Q27686 whole entry, looked up): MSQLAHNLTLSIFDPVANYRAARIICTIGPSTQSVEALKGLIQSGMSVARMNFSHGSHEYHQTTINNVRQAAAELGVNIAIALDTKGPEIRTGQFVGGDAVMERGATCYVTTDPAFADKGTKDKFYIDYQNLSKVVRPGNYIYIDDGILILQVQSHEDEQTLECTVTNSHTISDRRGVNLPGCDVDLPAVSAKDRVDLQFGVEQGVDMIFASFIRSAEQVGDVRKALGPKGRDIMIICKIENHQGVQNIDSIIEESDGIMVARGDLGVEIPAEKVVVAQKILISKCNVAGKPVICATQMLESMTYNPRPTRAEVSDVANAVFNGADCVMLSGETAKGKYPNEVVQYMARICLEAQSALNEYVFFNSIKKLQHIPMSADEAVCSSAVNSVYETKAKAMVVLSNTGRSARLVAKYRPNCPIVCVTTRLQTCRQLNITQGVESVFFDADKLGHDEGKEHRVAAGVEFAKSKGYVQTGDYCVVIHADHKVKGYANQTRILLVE
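Screened at intermediate enzyme activity to detect both inhibitors and activators: LmPK at 0.1 nM, with a 0.5 nM enzyme column as activation reference. PEP 0.5 mM, ADP 0.1 mM; ATP detected by luminescence after 1 h.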
Sm TGR inh – inhibitors of Schistosoma mansoni thioredoxin glutathione reductase. Q962Y6. purified TGR, DTNB reduction, TNB absorbance 405 nm. Potency, µM (titrated, usually from 114 µM), inactives show at the highest dose activity change, negative = inhibition, hits mostly inhibitors. hit rate 3% among 360,000; note: potency is the fitted concentration of half-maximal effect; % is set by controls: 0 for no effect and ±100 for the full control effect; nearly all actives have a fitted effect of over 60% in size
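First, TGR (20 nM dispensed) and NADPH were mixed with compound. Second, a 15 min room-temperature incubation followed. Third, further NADPH and then DTNB were added to start the reaction. Finally, TNB absorbance was monitored kinetically.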
Cycloheximide cs – counter-screen hit for Shiga toxin inhibitors, cycloheximide; max response, %; hit rate 12% among 300,000; cell reporter, cycloheximide protein synthesis inhibition counterscreen; in the data active = max response mostly above about 13%, no sharp cut-off; inactive = mostly below about 14%; note: read at 38.3 µM for the half of the compounds with a filed dose; 0% is about no effect
Shiga inhibitor – blocks Shiga toxin action in Vero cells. Vero cells, Shiga toxin protein synthesis inhibition reporter. inhibition, % at 38.7 µM. hit rate 9.2% among 290,000. AID 2315; in the data active = inhibition mostly above about 28%, no sharp cut-off; inactive = mostly below about 43%; note: 0% is about no effect
Tb PYK inh – inhibitors of Trypanosoma brucei pyruvate kinase | Q57TT1 | TbPYK enzyme, Kinase-Glo Plus ATP luminescence, 45 min | Potency, µM (doses to about 76.8 µM), for inactives: at the top dose activity, negative = inhibition, actives largely listed as inhibitors | hit rate 0.12% among 410,000 | AID 624173; note: potency is the fitted concentration of half-maximal effect; % is set by controls: 0 for no effect and ±100 for the full control effect; nearly all actives have a fitted effect of over 50% in size
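Quantitative HTS: titrated library compounds versus trypanosomal pyruvate kinase in TEA buffer (pH 7.2) containing KCl, MgCl2, BSA and Tween-20. Reactions were initiated with ADP, 130 uM final. Kinase-Glo Plus luminescence was read after 45 min at RT.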
Starred values were filed as active, the others as inactive; ? = inconclusive; / = no result given; [ ] = dose if it differs, or a comment. Shown is part of a subset that was picked to be rich in hits. Unless noted, calls come from the whole dose curve; as a rule, active = well fitted curve in the direction sought with a large enough effect; inconclusive = small, poorly fitted or top-dose-only effect, or another doubt; inactive = no such curve, though single readings can be large; an effect the other way counts as inactive or inconclusive.

SMILES	Giardia FBPA inh	LmPK inh	Sm TGR inh	Cycloheximide cs	Shiga inhibitor	Tb PYK inh
CCOC(=O)c1cnc2c(N=Nc3ccccc3)c(N)nn2c1N	1%	4%	0%	41*	48	1%
COc1ccc(CNC(=O)COC(=O)c2cccn2C)cc1	/	/	/	/	/	3%
Clc1ccccc1OCCn1nnc2ccccc21	5%	-1%	-2%	45*	63*	-7%
O=C(O)c1ccc(N2C(=O)CC(N3CCN(c4cccc(Cl)c4)CC3)C2=O)cc1 (centres undefined)	-5%	9%	50µM*	9.7*	/	0%
O=C(CCCN1C(=O)/C(=C\c2ccccc2)SC1=S)Nc1ccc(O)cc1	-2%	-4%	0%[57.1 µM]	26*	3	4%
O=[N+]([O-])c1cccc2ccc(/C=C/c3cccc(Br)c3)nc12	-5%	0%	9%	42*	70*	16%
Cc1cc(Cl)nc(SCC(=O)c2ccccc2)n1	2%	-6%	90%	45*	81*	1%
Cn1c(NCCc2ccncc2)nc2cc(-c3ccsc3)sc2c1=O	/	/	/	/	/	6%
Cc1c(Cl)cccc1NC(=O)c1ccco1	3%	-3%	10%	10	/	2%
COc1ccc(CCNC(=O)c2ccc3c(c2)CCN3S(=O)(=O)c2ccc(C)cc2)cc1OC	/	/	-1%	/	/	-10%
COc1ccc(CCCc2nnc(SCC(=O)Nc3ccc(Cl)cc3)o2)cc1	/	/	9%	/	/	0%
Cc1cccc(N(C(=O)Nc2ccc(Cl)cc2)C2=NCC(C)S2)n1 (centres undefined)	1%	0%	-2%	20*	28	-3%
CCCn1nnc(NC(=O)c2sc3ccccc3c2Cl)n1	0%	-10%	-3%	41*	100*	8%
Cc1ccccc1CN1CCN(CC(=O)NCc2ccccc2Cl)C1=O	/	/	5%	/	/	-1%
CCCC1CC(C)(c2csc(Nc3ccc(OCC)cc3)n2)OC1=O (centres undefined)	1%	1%	1%	20*	60*	-7%
C[C@@]12CCC(OC(=O)c3ccccc3)CC1CCc1ccccc12 (some centres undefined)	-2%	/	/	/	/	/
O=S(=O)(c1ccc(Br)cc1F)N1CCC(O)CC1	/	/	/	/	/	1%
COc1ccc(Cl)cc1NC(=O)C(C)n1nnc2sc3c(c2c1=O)CCCC3 (centres undefined)	/	/	-4%	/	/	-6%
CC(NC(=O)c1ccc(C#N)cc1)C1CC2CCC1C2 (centres undefined)	1%	-3%	-13%	5	-10	1%
C=C(C)CNC(=S)NNC(=O)c1cc(C)oc1C	-21%	-1%	-8%	-1	11	8%
COc1ccc(-c2nsc3c(N4CCCCC4)ncnc23)cc1	-1%	-28%	0%	58*	100*	0%
Nc1ccccc1OCCOc1ccccc1N	-1%	-3%	-17%	20*	31	3%
C=CCN1C(=O)c2cccc3c(N4CCCCC4)ccc(c23)C1=O	4%	1%	9%	46*	130*	-8%
Cc1cc(OCC(=O)N(C)Cc2ccccc2)ccc1Br	4%	-4%	7%	34*	56*	5%
Cc1ccc2onc(CNC(=O)NCc3ccc(Cl)cc3)c2c1	/	/	8%	/	/	3%
SMILES	Giardia FBPA inh	LmPK inh	Sm TGR inh	Cycloheximide cs	Shiga inhibitor	Tb PYK inh
Cc1ccc(C(=O)OC(C)CN2C(C)CCCC2C)cc1 (centres undefined)	-12%	-6%	4%	-1	-15	-5%
O=C(CN(C(=O)c1csnn1)c1cccc(C(F)(F)F)c1)NC1CCCC1	/	-3%	2%	-2	-13	0%
Cc1cc2c(cc1C)/C(=N/NC(=O)c1ccccn1)CCC2	-14%	3%	-6%	53*	49*	5%
COc1ccccc1CNC(=O)COC(=O)c1n[nH]c2ccccc12	?	10%	0%	13	12	7%
CCOC(=O)c1sc2nc(CC(=O)OC)nc(NCCN3CCOCC3)c2c1C	5%	1%	25µM*	-2	-3	-2%
CSc1oc(-c2ccc(F)cc2)nc1S(=O)(=O)c1ccccc1	0%	7%	-1%	19*	-24	2%
Cn1c(=O)oc2cc(S(=O)(=O)CCC(=O)NCc3ccc(Cl)cc3)ccc21	/	/	-4%	/	/	-1%
CC(C)c1ccc(NC(=S)N2CCCC2)cc1	-18%	-2%	-7%	61*	156*	1%
CSc1ncccc1C(=O)Nc1cc(Cl)ccc1N1CCOCC1	/	/	/	/	/	4%
O=C(Nc1nnc(-c2ccco2)s1)c1ccccc1	-7%	-19%	25µM*	44*	89*	-7%
Nc1c(-c2ccccc2)cc[nH]c1=O	/	/	/	16	-2	/
CC(=O)N1N=C(c2ccco2)CC1c1cc2cc(C)ccc2nc1Cl (centres undefined)	6%	6%	?	2	-5	-10%
O=C(O)c1cccc(Nc2nc(-c3ccccc3)nc3ccccc23)c1	-6%	-5%	0%	19*	40*	0%
Cc1cc(=O)n2cc(-c3ccccc3)nc2[nH]1	-10%	-12%	4%	22*	0	/
CCc1ccc2nc(NC(=O)CCCc3cccs3)sc2c1	5%	0%	-10%	33*	49*	-20%
Cc1cc(C(=O)COC(=O)c2ccc[nH]c2=O)c(C)n1-c1ccc(Br)cc1	18%	0%	9%	48*	27*	4%
Cc1ccc(S(=O)(=O)CCc2nnc(N)s2)cc1C	2%	6%	0%	-2	-5	-9%
O=C(/C=C/c1ccco1)Nc1ccccn1	1%	14µM*	1%	36*	43*	-21%
Cc1cc(=O)oc2cc(Nc3ccccc3)ccc12	-6%	-1%	-3%	60*	55*	-2%
N#CC(=C1C=CC(=NO)C(Cl)=C1)c1ccc(Cl)cc1	/	/	/	/	/	-6%
Cc1cc(=O)oc2cc(NC(=O)c3ccc(OC(F)F)cc3)ccc12	2%	-2%	-3%	21*	43*	3%
O=C(NCCn1ccc2ccccc21)C1CCCCC1	3%	2%	5%	18*	24*	4%
N/C(=N\OC(=O)c1ccc(Cl)cc1)c1ccc(Cl)cc1	1%	3%	1%	21*	54*	-10%
CC(=O)Oc1ccc(C23c4ccccc4C2(OC(C)=O)c2cc(OC(C)=O)ccc23)cc1 (centres undefined)	/	/	/	/	/	4%
